From PubChem BioAssay (EPA / NIEHS)
Records with an inconclusive call do not appear. The source made the active and inactive calls. How the source made its calls: active means hit-call score of the fitted dose curve at least 0.9, where 1 is the maximum; inconclusive means response in the unintended direction; inactive means score below 0.9.

The compounds below were run on bovine Histamine 1 Receptor (H1), gene 281231 (assay: NVS_GPCR_bH1: NovaScreen (NVS) G Protein-Coupled Receptor Assay for bovine Histamine 1 Receptor (H1) (AID 2283246)).
Protocol: (§1) NVS_GPCR_bH1 is a biochemical, single-readout assay that uses extracted gene-proteins from Bovine cerebellar membranes in a tissue-based cell-free assay. Measurements were taken 1 hour after chemical dosing in a 48-well plate.NVS_GPCR_bH1 is one of one assay component(s) measured or calculated from the NVS_GPCR_bH1 assay. It is designed to make measurements of radioligand binding, a form of binding reporter, as detected with scintillation counting signals by Filter-based radiodetection technology.Data from the assay component NVS_GPCR_bH1 was analyzed into 1 assay endpoint. This assay endpoint, NVS_GPCR_bH1, was analyzed in the positive analysis fitting direction relative to DMSO as the negative control and baseline of activity. Using a type of binding reporter, loss-of-signal activity can be used to understand changes in the binding as they relate to the gene HRH1. Furthermore, this assay endpoint can be referred to as a primary readout, because the performed assay has only produced 1 assay endpoint. To generalize the intended target to other relatable targets, this assay endpoint is annotated to the gpcr intended target family, where the subfamily is rhodopsin-like receptor.
Binding assays used specific radioligands (tritiated, iodinated) with non-radioactive competitive displacement ligands in agonist or antagonist protocols (as indicated) and various reference compounds and inhibitors to titrate specific binding to receptors and transporters. Most enzyme assays (CYPs, kinases, phosphatases, proteases, HDACs) used recombinant protein and specific substrates (fluorescence mostly, some colorimetric and radioactive) and inhibitors, followed by a biochemical separation of substrate and product. All assays for the biochemical HTS were initially run in duplicate at a single concentration (10 uM for CYP450 assays and 25 uM for all others). […]
For `CCOC(=O)[C@]1(c2ccccc2)Oc2ccccc2[C@@H]1N`, the AC50 was 7.49 µM (active).
`C[C@]12C=CC3=C4CCC(=O)C=C4CC[C@H]3[C@@H]1CC[C@@H]2O` was tested, and the outcome was “inactive”.
`Cc1cc(N=Nc2ccccc2C)ccc1N` was tested, and the outcome was “inactive”.

These compounds were tested on guinea pig Leukotriene B4 Receptor (LTB4), gene 100379538 (assay: NVS_GPCR_gLTB4: NovaScreen (NVS) G Protein-Coupled Receptor Assay for guinea pig Leukotriene B4 Receptor (LTB4) (AID 2283247)).
Outline: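 Radioligand displacement on guinea pig spleen membranes, filter-based scintillation counting 2 h after dosing. Primary duplicate single point at 25 uM; hits over threshold (e.g. 30% inhibition) run in concentration-response up to 50 uM, DMSO baseline.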
With `Nc1ccc(Cc2ccc(N)cc2)cc1` the AC50 was 2.83 µM (active).
With `C[C@]12C=CC3=C4CCC(=O)C=C4CC[C@H]3[C@@H]1CC[C@@H]2O` the AC50 was 2.88 µM (active).
In the case of `CCC[CH2][Sn]([Cl])([CH2]CCC)[CH2]CCC`, the AC50 is reported as 15.8 µM (active).

The compounds below were run against human Serotonin, 5-Hydroxytryptamine Receptor 2A (5HT2A), HTR2A (gene 3356) (UniProt P28223) (assay: NVS_GPCR_h5HT2A: NovaScreen (NVS) G Protein-Coupled Receptor Assay for human Serotonin, 5-Hydroxytryptamine Receptor 2A (5HT2A) (AID 2283249)).
Chain of human Serotonin, 5-Hydroxytryptamine Receptor 2A (5HT2A), HTR2A (gene 3356) (P28223 whole entry, looked up): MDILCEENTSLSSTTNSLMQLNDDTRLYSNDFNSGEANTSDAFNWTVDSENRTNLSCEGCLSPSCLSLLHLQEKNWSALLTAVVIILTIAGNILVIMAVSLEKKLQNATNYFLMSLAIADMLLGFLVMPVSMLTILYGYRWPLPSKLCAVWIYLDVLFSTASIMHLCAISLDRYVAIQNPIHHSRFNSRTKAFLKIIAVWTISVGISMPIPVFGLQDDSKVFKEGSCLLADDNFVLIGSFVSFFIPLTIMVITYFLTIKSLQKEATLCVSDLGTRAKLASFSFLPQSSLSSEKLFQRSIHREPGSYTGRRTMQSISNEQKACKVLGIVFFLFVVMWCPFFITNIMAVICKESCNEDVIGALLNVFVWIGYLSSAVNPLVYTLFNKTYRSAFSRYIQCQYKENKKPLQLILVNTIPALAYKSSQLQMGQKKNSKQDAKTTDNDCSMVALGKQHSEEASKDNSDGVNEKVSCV
Outline: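 Human cortex membranes, cell-free radioligand binding; filter-based scintillation read 1.5 h after dosing. Duplicate screen at 25 uM first; displacement of specific binding (loss of signal) versus DMSO.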
In the case of `COP(=S)(OC)SCN1C(=O)c2ccccc2C1=O`, the outcome is reported as “inactive”.
In the case of `O=[N+]([O-])C(Br)(CO)CO`, the outcome is reported as “inactive”.
For `CCOC(=O)[C@]1(c2ccccc2)Oc2ccccc2[C@@H]1N`, the AC50 was 3.91 µM (active).
In the case of `O=C(N[C@H](c1ccccc1)[C@@H]1CN2CCC1CC2)c1c(Cl)ccc(C(F)(F)F)c1Cl`, the AC50 is reported as 37.5 µM (active).
With `CCC[CH2][Sn]([Cl])([CH2]CCC)[CH2]CCC` the AC50 was 32.6 µM (active).
With `CC(C)(C)C(O)(CCc1ccc(Cl)cc1)Cn1cncn1` (stereo not given) the outcome was “inactive”.

The compounds below were run on guinea pig Muscarinic, Peripheral (Mperiperal) Receptor, Non-selective Binding, gene 100379235 (assay: NVS_GPCR_gMPeripheral_NonSelective: NovaScreen (NVS) G Protein-Coupled Receptor Assay for guinea pig Muscarinic, Peripheral (Mperiperal) Receptor, Non-selective Binding (AID 2283250)).
Outline: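 Guinea pig bladder membranes, radioligand binding read 1 h after dosing by filter scintillation counting; loss of signal vs DMSO. Primary duplicate screen at 25 uM, then concentration-response up to 50 uM.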
With `CCOC(=O)[C@]1(c2ccccc2)Oc2ccccc2[C@@H]1N` the AC50 was 13.3 µM (active).
With `O=[N+]([O-])c1ccc(Oc2ccc(Cl)cc2Cl)cc1` the outcome was “inactive”.
In the case of `O=C(Oc1ccc(Br)cc1)N1CCN2CCC1CC2`, the AC50 is reported as 15 µM (active).
`O=C(N[C@H](c1ccccc1)[C@@H]1CN2CCC1CC2)c1c(Cl)ccc(C(F)(F)F)c1Cl` was tested, and the outcome was “inactive”.
`[Cl-].[Cl-].[Hg+2]` was tested, and the AC50 was 9.07 µM (active).
`CCC[CH2][Sn]([Cl])([CH2]CCC)[CH2]CCC` was tested, and the AC50 was 9.81 µM (active).

The compounds below were run against human Serotonin, 5-Hydroxytryptamine Receptor 5A (5HT5A), HTR5A (gene 3361) (UniProt P47898) (assay: NVS_GPCR_h5HT5A: NovaScreen (NVS) G Protein-Coupled Receptor Assay for human Serotonin, 5-Hydroxytryptamine Receptor 5A (5HT5A) (AID 2283251)).
Chain of human Serotonin, 5-Hydroxytryptamine Receptor 5A (5HT5A), HTR5A (gene 3361) (P47898 whole entry, looked up): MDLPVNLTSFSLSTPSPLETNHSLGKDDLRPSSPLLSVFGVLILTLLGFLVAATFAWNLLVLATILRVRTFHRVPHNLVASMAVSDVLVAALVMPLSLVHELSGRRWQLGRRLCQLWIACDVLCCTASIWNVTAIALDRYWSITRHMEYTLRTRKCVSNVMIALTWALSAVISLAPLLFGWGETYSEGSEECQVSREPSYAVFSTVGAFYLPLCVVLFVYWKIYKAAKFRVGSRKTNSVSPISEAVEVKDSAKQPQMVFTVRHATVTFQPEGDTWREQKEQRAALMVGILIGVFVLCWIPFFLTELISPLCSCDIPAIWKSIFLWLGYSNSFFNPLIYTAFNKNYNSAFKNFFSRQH
Protocol: as §1, with “NVS_GPCR_h5HT5A” for “NVS_GPCR_bH1”, “HEK293” for “Bovine cerebellar membranes”, “a” for “a tissue-based”, “96-well plate.NVS_GPCR_h5HT5A” for “48-well plate.NVS_GPCR_bH1”, “NVS_GPCR_h5HT5A,” for “NVS_GPCR_bH1,”, “HTR5A.” for “HRH1.”
(§2) Binding assays used specific radioligands (tritiated, iodinated) with non-radioactive competitive displacement ligands in agonist or antagonist protocols (as indicated) and various reference compounds and inhibitors to titrate specific binding to receptors and transporters. Most enzyme assays (CYPs, kinases, phosphatases, proteases, HDACs) used recombinant protein and specific substrates (fluorescence mostly, some colorimetric and radioactive) and inhibitors, followed by a biochemical separation of substrate and product. All assays for the biochemical HTS were initially run in duplicate at a single concentration (10 uM for CYP450 assays and 25 uM for all others). […] Each assay was run with positive and negative controls, and concurrent controls on every plate. The follow-up (secondary) screen tested active chemical-pairs in concentration series, as well as a few additional assays not tested in the primary screen, some selected negative inactives, and several cases re-run in the concentration series for confirmatory purposes.
`CCOC(=O)[C@]1(c2ccccc2)Oc2ccccc2[C@@H]1N` was tested, and the AC50 was 0.659 µM (active).
In the case of `CCCCCCCCn1sccc1=O`, the AC50 is reported as 26 µM (active).
With `[Cl-].[Cl-].[Hg+2]` the AC50 was 1.59 µM (active).
With `CCC[CH2][Sn]([Cl])([CH2]CCC)[CH2]CCC` the AC50 was 2.07 µM (active).

These compounds were tested against guinea pig Opioid, Kappa 1 Receptor (OpiateK), OPRK1 (gene 100135587) (UniProt P41144) (assay: NVS_GPCR_gOpiateK: NovaScreen (NVS) G Protein-Coupled Receptor Assay for guinea pig Opioid, Kappa 1 Receptor (OpiateK) (AID 2283252);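 further: radioligand displacement from kappa opioid receptor in guinea pig cerebellar membranes; active means reduced radioligand binding relative to DMSO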).
Chain of guinea pig Opioid, Kappa 1 Receptor (OpiateK), OPRK1 (gene 100135587) (P41144 whole entry, looked up): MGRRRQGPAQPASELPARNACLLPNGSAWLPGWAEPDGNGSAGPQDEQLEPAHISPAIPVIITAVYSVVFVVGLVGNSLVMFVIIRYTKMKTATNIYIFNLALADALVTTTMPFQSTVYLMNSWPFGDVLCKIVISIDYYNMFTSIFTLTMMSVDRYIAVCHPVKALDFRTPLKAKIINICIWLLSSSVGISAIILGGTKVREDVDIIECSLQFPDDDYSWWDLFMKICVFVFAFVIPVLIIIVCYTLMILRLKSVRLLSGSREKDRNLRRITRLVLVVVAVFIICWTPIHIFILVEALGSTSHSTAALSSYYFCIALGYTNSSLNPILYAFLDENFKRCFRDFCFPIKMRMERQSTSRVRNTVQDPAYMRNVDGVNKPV
Protocol: as §1, with “NVS_GPCR_gOpiateK” for “NVS_GPCR_bH1”, “Guinea pig” for “Bovine”, “2 hours” for “1 hour”, “plate.NVS_GPCR_gOpiateK” for “plate.NVS_GPCR_bH1”, “NVS_GPCR_gOpiateK,” for “NVS_GPCR_bH1,”, “Oprk1.” for “HRH1.”
as §2
`CCCCCOC(=O)c1ccccc1C(=O)OCCCCC` was tested, and the outcome was “inactive”.
`O=[N+]([O-])C(Br)(CO)CO` was tested, and the AC50 was 25 µM (active).
For `CC(C)N(Cc1ccccc1)C(=O)C(C)(C)C`, the AC50 was 15.7 µM (active).
With `CCCCCCCCn1sccc1=O` the AC50 was 18.2 µM (active).
In the case of `O=C(N[C@H](c1ccccc1)[C@@H]1CN2CCC1CC2)c1c(Cl)ccc(C(F)(F)F)c1Cl`, the AC50 is reported as 0.0235 µM (active).
With `[Cl-].[Cl-].[Hg+2]` the AC50 was 13.5 µM (active).
For `CCC[CH2][Sn]([Cl])([CH2]CCC)[CH2]CCC`, the AC50 was 14.5 µM (active).
For `CCCSC(=O)N(CCC)CCC`, the outcome was “inactive”.
